Shown are actives, neighbours in structure and some others; about 3.1% of the full set was active somewhere.
TR SRC2 fluor cs: Texas Red fluorescence interference in TRb-SRC2 counter-screen; TRb/SRC2 Texas Red total fluorescence interference; Potency, µM (series often up to 106 µM); actives 0.29% (n = 280,000); active = well fitted curve in either direction with a large enough effect; inconclusive = small, poorly fitted or top-dose-only effect
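Human TRβ ligand-binding domain (0.6 uM) and Texas Red SRC2 peptide (20 nM) in Tris buffer with 1 uM T3 and 5% DMSO were incubated with pinned compound for 5 hr at ambient temperature. Total fluorescence was computed as S + 2P (555/632 nm).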
Tau ThT inhib: inhibitors of human tau fibril formation, thioflavin T binding. Potency, µM (top dose mostly 57.4 µM), actives largely listed as inhibitors. actives 2.1% (n = 270,000). recombinant tau K18 P301L, heparin-induced fibrillization, ThT fluorescence; note: nearly all actives have a fitted effect of over 55% in size
Target sequence (P10636 561-689 P618L limits assumed): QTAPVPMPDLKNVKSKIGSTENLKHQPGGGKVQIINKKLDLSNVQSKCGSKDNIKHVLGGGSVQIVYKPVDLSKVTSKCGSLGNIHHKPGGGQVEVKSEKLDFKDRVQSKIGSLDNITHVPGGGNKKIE
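Fibril formation assay: tau K18 P301L at 15 uM with trace Alexa 594 label, heparin inducer 20 uM, pH 7 sodium acetate buffer, 37 C for 6 hr; endpoint ThT signal.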
TRb-SRC2 inh: inhibitors of human thyroid hormone receptor beta-SRC2 interaction; actives 0.065% (n = 280,000); AID 1469; Potency, µM (top dose mostly 106 µM), actives largely listed as inhibitors; TRbeta-SRC2 peptide binding, fluorescence polarization; receptor liganded with 1 µM T3; note: nearly all actives have a fitted effect of over 50% in size
Target sequence (P10828 whole entry, looked up): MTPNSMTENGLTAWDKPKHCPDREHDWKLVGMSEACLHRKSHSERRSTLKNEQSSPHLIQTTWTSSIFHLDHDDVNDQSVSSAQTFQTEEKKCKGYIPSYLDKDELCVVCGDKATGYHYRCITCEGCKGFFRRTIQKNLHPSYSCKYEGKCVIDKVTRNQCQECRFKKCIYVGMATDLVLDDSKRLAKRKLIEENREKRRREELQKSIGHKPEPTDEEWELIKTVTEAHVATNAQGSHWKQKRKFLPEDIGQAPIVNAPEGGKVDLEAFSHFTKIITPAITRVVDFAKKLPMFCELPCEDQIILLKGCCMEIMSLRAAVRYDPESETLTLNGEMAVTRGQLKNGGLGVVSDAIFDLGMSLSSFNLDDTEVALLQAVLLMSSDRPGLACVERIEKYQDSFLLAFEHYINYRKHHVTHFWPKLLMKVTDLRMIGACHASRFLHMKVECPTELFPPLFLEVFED
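Human TRb LBD (0.6 uM) plus Texas Red-labeled SRC2 peptide (20 nM), 1uM T3, 5% DMSO, 5 hr at ambient temperature. Decreased polarization (555/632 nm) flags inhibition; data normalized to free and bound peptide controls.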
Tau fluor counter: counter-screen for tau fibril formation inhibitors. tau K18 P301L (four-repeat tau fragment) Alexa594 fluorescence, heparin fibrillization. Potency, µM (top dose mostly 57.7 µM). actives 0.93% (n = 280,000). AID 1463; note: nearly all actives have a fitted effect of over 55% in size
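Human K18 P301L tau (15 uM unlabeled plus 0.24 uM Alexa 594-labeled, final) in 100 mM sodium acetate pH 7 was mixed with compound and 20 uM heparin and incubated 6 hr at 37 C.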
Tau FP inhib: inhibitors of human tau fibril formation. actives 0.39% (n = 280,000). Potency, µM (titrated, usually from 57.7 µM), most hits filed as inhibitors. K18 P301L tau heparin fibrillization, Alexa594 FP, 6 h. P10636. AID 1468; note: nearly all actives have a fitted effect of over 55% in size
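Compound effects on tau fibrillization are measured by Alexa 594 fluorescence polarization (ex 555, em 632 nm). K18 P301L tau is used at 15 uM with 0.24 uM labeled tracer, and 20 uM heparin induces aggregation over 6 hr at 37 C.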
Hits are given with their value; – = inactive; ? = inconclusive; · = no result given; [ ] = another dose, or the depositor's remark. Unless noted, calls come from the whole dose curve; as a rule, active = well fitted curve in the direction sought with a large enough effect; inconclusive = small, poorly fitted or top-dose-only effect, or another doubt; inactive = no such curve, though single readings can be large; an effect the other way counts as inactive or inconclusive.

SMILES | TR SRC2 fluor cs | Tau ThT inhib | TRb-SRC2 inh | Tau fluor counter | Tau FP inhib
COCCCNc1oc(-c2ccc(COc3ccc(Cl)cc3)o2)nc1C#N | – | ? | – | 11.2µM[quencher] | ?
COc1ccc(-c2[nH]c(-c3ccc(O)cc3)nc2-c2ccccc2)cc1 | – | ? | – | 22µM[quencher] | –
COc1ccc(/C=C\c2onc(C)c2S(=O)(=O)N2CCC(C(=O)Nc3cccc(Cl)c3)CC2)cc1 | – | – | – | – | 14µM
COc1cccc([C@@H]2Oc3ccc(OC)cc3C(=O)[C@H]2OC(=O)NS(=O)(=O)c2ccc(C)cc2)c1 | – | – | – | – | –
Cc1ccc(CN2CCCn3nc(C(=O)NCCc4ccc(Cl)cc4)cc3C2=O)cc1 | – | – | – | – | –
S=C(N/N=C/c1ccccc1Cl)Nc1cccc(Cl)c1Cl | – | – | – | – | –
O=C1CC(C(=O)Nc2cc(Cl)ccc2Cl)n2ncnc2N1 (stereo unspecified) | – | – | – | – | –
CCC(=O)OC1(C)C(=O)C2=COC(c3ccc(OC)cc3)=CC2=C(Br)C1=O (stereo unspecified) | – | 16µM | – | – | –
CC(=O)NC(c1ccccc1)c1cc([N+](=O)[O-])c2cccnc2c1O (stereo unspecified) | – | 10µM | – | – | ?
Cc1ccc(N(Cc2cccs2)C(=O)c2ccccc2Cl)cc1 | – | – | – | – | –
CC(=O)c1ccc(NC(=O)COC(=O)c2ccccc2N=Nc2ccc(N(C)C)cc2)cc1 | – | – | – | – | –
COCCNC(=O)c1ccc(-n2c(-c3ccccc3)cc3c2CCC(C)C3)cc1 (stereo unspecified) | – | – | – | ? | –
Cc1[nH][nH]c(=O)c1C(c1ccc(-c2ccc(C(=O)O)cc2)o1)c1c(C)[nH][nH]c1=O | – | 11µM | – | – | ?
Cc1cc(C)c2c(=O)n(CC(=O)NCCCN3CCN(c4ccccc4F)CC3)sc2n1 | – | 14.1µM | – | – | ?
CN(C)/C=C(\C=N\OCc1ccc(Cl)cc1Cl)C(=O)Nc1ccc(Cl)c(Cl)c1 | – | ? | – | 16µM[quencher] | –
ClC1=C(Cl)C(Cl)(Cl)C(Cl)=C1Cl | – | · | – | · | ·
CC(=O)c1ccc(NC(=O)CCc2c(C)nc3c(c2C)c(=O)n(C)c(=O)n3C)cc1 | – | – | – | – | –
O=C(Nc1cccc([N+](=O)[O-])c1)Nc1cccs1 | – | ? | – | 20µM[quencher] | –
N#Cc1c(C#N)c(O)c2ccccc2c1O | – | 14µM | – | – | ?
CCOCCCNC(=O)c1cnc2sc(N3CCCCC3)nn2c1=O | – | – | – | – | –
Clc1nnc(NN=C2CCCC2)c2ccccc12 | – | 25µM | – | ? | –
COC(=O)C1=C(C)N(Cc2cccnc2)C(=O)/C1=C\c1sccc1C | – | 14µM | – | – | –
C(=N\c1c(-c2ccccc2)nc2n1CCS2)/c1ccccc1 | – | 22µM | – | ? | ?
O=[N+]([O-])c1cc(Cl)cc(/C=N/n2cnnc2)c1O | – | ? | – | – | –
N#Cc1c(NC(=O)CSc2nc3ccccc3s2)sc2c1CCCC2 | – | – | – | – | –
SMILES | TR SRC2 fluor cs | Tau ThT inhib | TRb-SRC2 inh | Tau fluor counter | Tau FP inhib
Oc1ccc(/C=N/Nc2cc(N3CCCC3)nc(N3CCCC3)n2)cc1O | – | 25.1µM | – | 15.8µM[quencher] | –
CC(=O)Nc1ccc(S(=O)(=O)NCc2ccc3c(c2)cc(C)n3C)cc1 | ? | ? | – | ? | –
CC1(C)CC(NCCCCCCNC2CC(C)(C)NC(C)(C)C2)CC(C)(C)N1 | – | · | – | · | ·
COc1cc(/C=N/Nc2cccc3cccnc23)cc(OC)c1O | – | ? | – | ? | –
CCOc1cc(C(=O)Nc2ccc(NC(=O)c3cc4ccccc4o3)c(OC)c2)cc(OCC)c1OCC | 35µM[quencher] | – | – | – | –
COc1cccc(CN2CCCN(CC(=O)Nc3ccc4c(c3)OCCO4)S2(=O)=O)c1 | – | – | – | – | –
CCC1=C[C@@H]2CN(C1)Cc1c([nH]c3ccccc13)[C@@](C(=O)OC)(c1cc3c(cc1OC)N(C)[C@H]1[C@@](O)(C(=O)OC)[C@H](OC(C)=O)[C@]4(CC)C=CCN5CC[C@]31[C@@H]54)C2 | – | · | – | · | ·
CNc1ccc(Br)cc(C(=O)/C=C/c2ccc3c(c2)OCO3)c1=O | – | 13µM | – | ? | ?
Cc1ccc(CN(Cc2ccco2)C(=O)COc2ccc(Cl)cc2)o1 | – | – | – | – | –
Cc1ccc(C)c(CSc2nnc(-c3ccccn3)n2N)c1 | – | – | – | – | –
CNc1ncnc2c1ncn2[C@H]1C[C@H](O)[C@@H](CO)O1 | – | – | – | – | –
COc1ccc(/C(N)=N/OC(=O)c2ccco2)cc1 | – | – | – | – | –
Cc1cc(C)cc(NC(=O)CN2C(=O)CCc3cc(S(=O)(=O)N4CCCCC4)ccc32)c1 | – | – | – | ? | –
COc1cc(/C=C2\SC(=S)N(C(Cc3ccccc3)C(=O)O)C2=O)ccc1O (stereo unspecified) | – | 11µM | – | – | –
CCOc1ccc2nc(N3C(=O)/C(=C/c4ccccc4)NC3=S)sc2c1 | – | 3.55µM | – | ? | ?
O=C1CCCCC/C1=N/Nc1ccc(OCc2ccccc2)cc1 | – | 11µM | – | ? | –
Cc1cc(Nc2cccc(F)c2)nc(NCc2ccccc2)n1 | – | – | – | 15.8µM[quencher] | ?
O=C(Nc1cccc(C(F)(F)F)c1)c1csc(-c2ccncc2)n1 | – | – | – | – | –
CCOc1ccc(N/C=C/C(=O)c2ccccc2)c([N+](=O)[O-])c1 | – | 1.41µM | – | ? | –
Cc1nn(C)c(Cl)c1CN1CCN(C2CCCC2)C(CCO)C1 (stereo unspecified) | – | – | – | – | –
CN(C)[C@H]1C(=O)C(C(=O)NCN2CCCC2)=C(O)[C@]2(O)C(=O)C3=C(O)c4c(O)cccc4[C@](C)(O)[C@H]3C[C@H]12 | 14µM[quencher] | · | ? | · | ·
O=C(N/N=C1/C[C@@H](O)[C@@H](O)[C@@H]2[C@@H]3C(=O)N(C[C@@H]4CCCO4)C(=O)[C@H]3CC[C@H]12)OCc1ccccc1 | –[11.2 µM] | –[11.5 µM] | –[11.2 µM] | –[11.6 µM] | ?
CC/C=C/C#N | – | · | – | · | ·
Cc1cc(=O)n(CCCO)c(O)c1C#N | – | ? | – | – | –
Cc1ccc(Cn2ncc(Cl)c(Cl)c2=O)cc1 | – | – | – | – | –
SMILES | TR SRC2 fluor cs | Tau ThT inhib | TRb-SRC2 inh | Tau fluor counter | Tau FP inhib
COc1cc(SC#N)ccc1N=Cc1c(C)[nH]n(-c2ccc(Cl)cc2)c1=O | – | 11µM | – | – | ?
CC1(C)N=C(SCc2ccc(F)cc2)c2ccccc2N1 | – | ? | – | 11µM[quencher] | –
CCN1C(=O)C2(C(C#N)=C(N)Oc3c2c(C)nn3-c2ccccc2)c2ccccc21 (stereo unspecified) | – | 16µM | – | ? | ?
Cn1c(=O)c(Nc2ccc(O)cc2)c2c3c(cccc31)C(=O)c1ccccc1-2 | – | 7.9µM | – | 14µM[quencher] | ?
Cc1cccc(N2CCN(C(=O)c3cc4ccc5cccnc5c4[nH]3)CC2)c1C | – | ? | – | – | –
CCCc1[nH]nc2c1C(c1ccc(OCCN3CCOCC3)c(OC)c1)C(C#N)=C(N)O2 (stereo unspecified) | – | – | – | – | –

Screening results: PubChem, National Center for Advancing Translational Sciences (NCATS)
